Assay outcomes deposited in PubChem BioAssay by National Center for Advancing Translational Sciences (NCATS).
This is one part of a sample in which hits are shown more often than they occur.
N370S GC = inhibitors or activators of N370S glucocerebrosidase for Gaucher disease; P04062; N370S GC spleen homogenate, 4MU-glucoside fluorescence; Potency, µM (titrated, usually from 59.4 µM), for the others: at the top dose activity change, negative = inhibition, hits mostly inhibitors; 330,000 tested, 0.092% active; AID 2101;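 also: potency is read from the fitted curve at half-maximal effect; 0% = full enzyme activity and -100% = no enzyme basal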
CBFb-RUNX1 inh = CBF-beta/RUNX1 interaction disruption; Q01196+Q13951; AlphaScreen CBFb-His/RUNX1-biotin binding, biochemical; Potency, µM (top dose mostly 59.8 µM), for the others: at the highest dose activity, negative = inhibition, hits mostly inhibitors; 230,000 tested, under 10 active; AID 1477; also: % of control where 0% means no effect
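His-tagged CBF-beta and biotinylated RUNX1 (30 nM each) were premixed 20 min at room temperature, exposed to compound for 15 min, then given nickel-chelate and streptavidin AlphaScreen beads (50 ng each). After 90 min, AlphaScreen signal was read.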
a7 integrin act = activates integrin-mediated alleviation for muscular dystrophy; Potency, µM (doses to about 38.3 µM), inactives show at the highest dose activation, usual class: activators; AID 624291; 350,000 tested, 0.064% active; alpha7betagal myoblasts, beta-gal FDG fluorescence, 48 h;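 also: potency is read from the fitted curve at half-maximal effect; 100% = response of the positive control SU9516; nearly all actives have a fitted effect of over 60% in size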
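Alpha7betagal+/- myoblasts (passage 13) were plated 16-24 hr, then exposed to compounds (1:260 dilution of DMSO stock) for 48 hours at 37C. After MPER lysis, β-galactosidase reporter activity was read as FDG fluorescence (ex 480/em 540) after 30 minutes.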
Apoferritin bind = candidate novel general anesthetic via apoferritin binding | P02791 | apoferritin/1-aminoanthracene competitive binding, fluorescence | Potency, µM (series often up to 77.5 µM), inactives show at the top dose activity change, negative = displacement, hits mostly inhibitors | 350,000 tested, 0.074% active; also: potency is read from the fitted curve at half-maximal effect; % is scaled to controls: 0 for no effect and ±100 for the full control effect; nearly all actives have a fitted effect of over 20% in size
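Probe: 1-aminoanthracene (50% saturated, PBS). Protein: horse-spleen apoferritin, 10 uM. Incubation: 10 min, room temperature. Detection: 380 nm excitation, 535 nm emission. Analysis: normalized response, four-parameter Hill.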
Glioma ERSR ind = ER stress response induction in glioma; Potency, µM, without a hit: at the top dose activation, usual class: activators; 420,000 tested, 0.02% active; U87-MG GRP78 promoter luciferase reporter, 16 h; also: potency is read from the fitted curve at half-maximal effect; series mostly up to about 76 µM; % of control where 0% means no effect; nearly all actives have a fitted effect of over 35% in size
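Stably transfected U87-MG glioma cells carrying a GRP78-based luciferase sensor; 16 h compound incubation. Luminescence end-point read 10 min after Bright-Glo addition at room temperature.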
ClpP mod = qHTS Assay for Activators of ClpP. Potency, µM (doses to about 57.5 µM), inactives show at the top dose activity change, negative = active. purified B. subtilis ClpP, FRET peptide cleavage, 20 min. AID 651965, 2013. ATP-dependent Clp protease proteolytic subunit (Bacillus subtilis (strain 168)), P80244. 340,000 tested, 1.9% active; active = well fitted falling curve with a large enough effect; inconclusive = small, poorly fitted or top-dose-only effect; inactive = no such curve, though single readings can be large or run the other way; also: potency is read from the fitted curve at half-maximal effect; the source files actives as falling curves though it sought activators and does not explain the sign; nearly all actives have a fitted effect of over 65% in size
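Purified B. subtilis ClpP, 10 microg/mL final in Tris/HCl pH8 with KCl, BSA, glycerol and Tween-20, cleaved an Abz/nitrotyrosine-quenched decapeptide. Fluorescence (ex 320, em 430) was read at 0 and 20 min at room temperature. Delta was normalized to 5.8 microM ADEP and DMSO/no-enzyme controls.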
An asterisk follows results filed as active; i = inactive; ? = inconclusive; · = no result given. Unless noted, calls follow the shape of the dose curve; as a rule, active = well fitted curve in the direction sought with a large enough effect; inconclusive = small, poorly fitted or top-dose-only effect, or another doubt; inactive = no such curve, though single readings can be large; an effect the other way counts as inactive or inconclusive.

SMILES | N370S GC | CBFb-RUNX1 inh | a7 integrin act | Apoferritin bind | Glioma ERSR ind | ClpP mod
Cc1ccccc1Cn1ccc(-c2ccc(Cl)cc2)c(C#N)c1=O | -5% | 6% | 30% | 5% | -2% | ?
CN(C)c1ccc(/C=C/c2nc3ccccc3s2)c(Cl)c1 | · | · | · | · | -10% | 0%
Cc1nc(-c2coc3cc(OCC(=O)O)ccc3c2=O)cs1 | 1% | 0% | 3% | -4% | -12% | 35µM*
CN1CCN(C(=O)c2ccc(-c3ccccc3)cc2)CC1 | -5% | · | -10% | -10% | 0% | 32µM*
CCOc1ccc(NC(=O)CCCN2C(=S)NC(C)(C)CC2C)cc1 (stereo not drawn) | 4% | -6% | 11% | -5% | -1% | 28µM*
COc1ccc(-c2cn3c(C)c(C(=O)NCCN4CCOCC4)sc3n2)cc1 | -10% | -10% | -28% | -16% | -2% | 22µM*
Cc1csc(C)[n+]1CCC1CCCCC1 | · | · | · | · | -2% | -1%
CCc1cc(C(=O)NCC2Cc3cc(-c4ccccc4C(C)=O)ccc3O2)no1 (stereo not drawn) | · | · | · | · | -2% | ·
CCNc1ccc(C(=O)O)cc1N | -6% | 21% | 11% | -2% | -2% | 25µM*
Cc1cccc(OC(C)c2ccnc3nc(/N=C/N(C)C)nn23)c1 (stereo not drawn) | 2% | 3% | 6% | -11% | -4% | 28µM*
COc1ccc(-c2cc(C#N)nc(Oc3ccc(Cl)cc3)n2)cc1 | 13% | -4% | -24% | -5% | -4% | 7.9µM*
C=CCOc1c(CNc2cccc(C(=O)O)c2)cccc1OC | -12% | 3% | 4% | 2% | -5% | 25µM*
O=C(NCc1ccccc1Cl)c1cnc(N2CCOCC2)c2ccccc12 | · | · | · | -6% | -1% | -6%
COc1ccccc1Cc1c(-c2ccc(C)cc2)nc2c(C)cc(Br)cn12 | · | · | · | · | ? | -4%
CO[C@H]1[C@H](NC(=O)c2ccsc2)c2ccccc2C12CCN(Cc1cc3ccccc3o1)CC2 | · | · | · | · | -3% | ·
COC(=O)C1CCCCN1C(=O)c1ccc2oc(Cc3ccccc3)nc2c1 (stereo not drawn) | -12% | · | 3% | ? | 2% | 28µM*
O=C(CCn1c(=O)[nH]c2ccsc2c1=O)N1CCc2ccccc2C1 | 8% | 12% | 23% | 14% | -2% | -3%
O=C(CSc1n[nH]c(-c2ccccc2)n1)Nc1ncccn1 | -1% | -1% | 5% | -4% | 8% | ·
Cc1cc(C)n(-c2nc(NCC(C)O)c3c4c(sc3n2)COC(C)(C)C4)n1 (stereo not drawn) | 4% | -2% | -19% | 3% | 1% | 28µM*
Cc1c(C(=O)NCCC2CCCN2C)cnn1-c1nccc(-c2ccccc2F)n1 (stereo not drawn) | · | · | · | · | -3% | ·
Cc1ccc(NC(=O)CC2SC(=O)N(c3ccccc3)C2=O)cc1 (stereo not drawn) | -3% | -13% | -18% | 4% | 6% | 28µM*
CCOC(=O)CCCSc1nc(-c2ccc3c(c2)OCO3)cc(C(F)(F)F)c1C#N | 6% | -6% | -1% | 6% | 0% | 16µM*
C[n+]1ccc(C(c2c[nH]c3ccccc23)c2cc[n+](C)c3ccccc23)c2ccccc21 | · | · | · | · | -8% | -16%
O=C(CNC(=O)C1CCCCC1)OCc1cc(=O)oc2ccc3ccccc3c12 | 12% | 20% | 0% | -3% | -4% | 25µM*
COc1ccc(-n2c(CNC(=O)c3c(-c4ccccc4)noc3C)nnc2SC)cc1 | · | · | · | · | -4% | ·
SMILES | N370S GC | CBFb-RUNX1 inh | a7 integrin act | Apoferritin bind | Glioma ERSR ind | ClpP mod
Cc1ccc(C(=O)NCCc2nnc3n2CCN(Cc2cc(C)cc(C)c2)CC3)cc1 | · | · | · | · | -1% | ·
CCOc1ccc(CCNC(=O)CCc2nc(-c3ccc(C)cc3)no2)cc1OCC | -11% | 6% | -21% | -7% | 0% | -15%
Cc1ccc(CNc2ncnc(N)c2[N+](=O)[O-])cc1 | -1% | 0% | 10µM* | -13% | 0% | ·
Cc1cc(C(=O)NCc2cccnc2)cs1 | -11% | 4% | 10% | -12% | 0% | 1%
CCN(CC)c1ccc(/C=N/OC(C)C(=O)Nc2ccc(C)cc2)cc1 (stereo not drawn) | ? | 1% | -45% | 56% | -4% | 28µM*
O=C1CCCN1CCC(=O)N1CCCC(Nc2ccc(F)cc2)C1 (stereo not drawn) | 5% | · | 18% | -3% | -1% | 28µM*
O=C(NCCc1ccccc1)c1ccccc1NS(=O)(=O)N1CCCC1 | 5% | 3% | -24% | -16% | 6% | 14µM*
Cc1cc(=O)oc2cc(OC(C)C(=O)Nc3ccc(N4CCCCC4)cc3)ccc12 (stereo not drawn) | -26% | · | 6% | ? | -2% | -2%
CC(C)CNc1nc(C#N)nc(Nc2ccccc2)n1 | · | · | · | 0% | · | ·
O=C(Cn1c(-c2cccs2)cc2ccccc21)NCc1ccccc1Br | · | · | · | 49% | -5% | 32µM*
COc1ccccc1CNC(=O)c1cc2cccc3c2n1CCS3 | · | · | · | 5% | -2% | ?
CCOC(=O)c1cccc(COC(=O)c2cccc(-c3nnc(-c4ccccc4)o3)c2)c1 | -1% | 11% | 33% | -3% | -11% | 32µM*
CCOC(=O)c1c(C(F)(F)F)nc2ncccn12 | 1% | 1% | 2% | -16% | -4% | 25µM*
CCOC(=O)c1ccccc1NC(=O)COC(=O)CSCC(=O)Nc1cc(C)on1 | -3% | · | -2% | · | -2% | 0%
N#Cc1nc(NCC2CC2)nc(Nc2ccccc2)n1 | · | · | · | -6% | · | ·
CCC1S/C(=N\S(=O)(=O)c2cccs2)N(C2CCCCC2)C1=O (stereo not drawn) | 7% | 4% | -25% | ? | -6% | 28µM*
COC(=O)c1oc2ccccc2c1N | -1% | -6% | 3% | -17% | 9% | 25µM*
C=CCn1c(SCC(=O)NC2CCCC2)nc2scc(-c3ccco3)c2c1=O | 13µM* | -12% | 3% | -18% | 4% | -6%
COc1cc(-c2nc3ccccn3c2/N=C/c2ccccc2)ccc1O | -6% | -2% | -40% | 257% | -1% | 32µM*
C(=N\n1cnnc1)/c1nc2ccccc2[nH]1 | 3% | 0% | 15% | -12% | -5% | 16µM*
COc1ccc(NC(=O)Cc2c(O)c3ccccc3[nH]c2=O)cc1 | -5% | 6% | -7% | -5% | 0% | -20%
CCOc1ccc2nc(NCCNC(=O)Nc3cccc(C)c3)c(C#N)cc2c1 | -12% | 9% | 0% | 1% | 1% | 16µM*
Nc1ncnc2c1c(-c1ccc(Oc3ccccc3)cc1)cn2C1CCCC1 | -6% | ? | · | · | 6% | 28µM*
